# ALDH1A1 inh – ALDH1A1 (human) enzyme inhibition; P00352; Purified ALDH1A1, NADH fluorescence, propionaldehyde substrate; Potency, µM (highest dose often 75.3 µM), inactives show at the top dose activity, negative = inhibition, hits mostly inhibitors; actives 7.3% (n = 220,000); AID 1030;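 also: potency is read from the fitted curve at half-maximal effect; plate controls were no enzyme wells and a reference inhibitor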
# Target sequence (P00352 whole entry, looked up): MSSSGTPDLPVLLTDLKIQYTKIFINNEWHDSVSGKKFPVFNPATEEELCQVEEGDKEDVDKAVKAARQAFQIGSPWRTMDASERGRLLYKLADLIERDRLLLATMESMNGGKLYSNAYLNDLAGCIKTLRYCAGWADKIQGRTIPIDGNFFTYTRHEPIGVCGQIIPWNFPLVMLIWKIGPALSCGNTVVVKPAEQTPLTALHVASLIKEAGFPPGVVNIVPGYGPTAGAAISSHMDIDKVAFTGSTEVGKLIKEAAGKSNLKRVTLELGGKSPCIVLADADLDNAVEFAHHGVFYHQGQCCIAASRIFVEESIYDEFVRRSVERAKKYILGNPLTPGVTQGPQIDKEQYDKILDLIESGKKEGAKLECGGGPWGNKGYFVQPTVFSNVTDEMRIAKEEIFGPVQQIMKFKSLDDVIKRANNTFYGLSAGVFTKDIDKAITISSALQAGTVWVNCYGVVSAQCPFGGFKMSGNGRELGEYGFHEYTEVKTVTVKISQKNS
# HPGD block – blocks human HPGD enzyme activity; purified HPGD, NADH fluorescence kinetic, PGE2 substrate; Potency, µM, for inactives: top-dose activity change, negative = inhibition, hits mostly inhibitors; actives 4.3% (n = 150,000); also: potency is read from the fitted curve at half-maximal effect
# Target sequence (P15428 whole entry, looked up): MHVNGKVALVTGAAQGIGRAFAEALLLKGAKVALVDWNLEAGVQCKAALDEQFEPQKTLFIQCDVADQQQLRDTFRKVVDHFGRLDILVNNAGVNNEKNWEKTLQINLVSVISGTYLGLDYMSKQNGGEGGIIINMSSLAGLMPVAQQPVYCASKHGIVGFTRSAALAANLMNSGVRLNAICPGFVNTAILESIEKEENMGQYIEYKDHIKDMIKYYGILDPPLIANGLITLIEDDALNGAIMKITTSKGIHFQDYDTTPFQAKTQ
#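 NADH formation kinetics: reaction with 30 uM PGE2 and 1 mM NAD+ (final), 20 nM enzyme, Tris-HCl pH 8 with Tween 20, after 15 min compound preincubation at room temperature. Fluorescence change, last versus first of five reads.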
# Lamin A splicing – LMNA splicing modulation; actives 0.01% (n = 200,000); AID 1487; Potency, µM (highest dose often 46.1 µM), for inactives: at the top dose ratio change, negative = inhibition, usual class: inhibitors; HeLa LMNA splicing GFP/RFP minigene ratio, 48 h; active = well fitted inhibition curve with a large enough effect in the signal ratio, with a control signal flat, not every such curve was filed as active; inconclusive = small, poorly fitted or top-dose-only effect, or effect the other way, or a change in a side signal; the % refers to the signal ratio; also: potency is read from the fitted curve at half-maximal effect
#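 Read-out is the ratio of GFP to DsRed2 object intensity, acquired by 488 nm laser-scanning cytometry on HeLa lamin A-EGFP minigene reporter cells. Compound incubation 48 hrs at 37 °C in Opti-MEM with 2% FBS; DMSO 0.5% final.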
# PNC assembly inh – inhibitors of perinucleolar compartment assembly; AID 2417; actives 3.1% (n = 140,000); PC3M PTB-GFP, PNC prevalence imaging, 16 h; active compounds read low; activity change (PNC), negative = inhibition, % at 10 µM;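 active = readout at or below -70, meaning at least 70% loss of cells showing the perinucleolar compartment, a nuclear body marking cancer cells; inconclusive = readout between -30 and a set limit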;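 also: plate controls were DMSO wells for no effect and camptothecin positive control wells for full effect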
#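 Read-out is percentage of cells bearing a perinucleolar compartment, from automated 20x imaging of fixed, Hoechst-stained PC3M PTB-GFP cells. Cells were seeded 4 h, then exposed 16 h to compound (23 nl of library stock) in duplicate plates.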
# KinaseGlo FLuc – Kinase-Glo luciferase inhibition (counter-screen); Q27757; Kinase-Glo luciferase, ATP luminescence, 8 min; Potency, µM (top dose mostly 38.3 µM), inactives show at the top dose activity change, negative = inhibition, actives largely listed as inhibitors; actives 0.28% (n = 200,000); AID 1379; active = well fitted inhibition curve with a large enough effect; inconclusive = small, poorly fitted or top-dose-only effect; also: potency is read from the fitted curve at half-maximal effect; nearly all actives have a fitted effect of over 60% in size
#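 Kinase-Glo luciferase light output from ATP and luciferin was measured with 10 uM ATP, within the enzyme's linear range. Buffer: 50 mM imidazole pH 7.2, 50 mM KCl, 7 mM MgCl2, 0.01% Tween 20, 0.05% BSA; luminescence read after 8 min at ambient temperature.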
# * marks the source's active call; other numbers are inactive results; ? = inconclusive; . = no result given; [ ] = remark or other dose. This is a sample that favours compounds with a hit; in the whole collection about 10% have one here. Unless noted, calls follow the shape of the dose curve; as a rule, active = well fitted inhibition curve with a large enough effect (not every such curve was filed as active); inconclusive = small, poorly fitted or top-dose-only effect, or another doubt; inactive = no such curve, though single readings can be large or run the other way. Unless noted, % is scaled to controls: 0 for no effect and ±100 for the full control effect.
SMILES,ALDH1A1 inh,HPGD block,Lamin A splicing,PNC assembly inh,KinaseGlo FLuc
CC(Sc1nnc(Nc2ccccc2)s1)C(=O)NC1CCCc2ccccc21 (stereo not given),31.6µM*,-25.8%,?,?,3.0%
Clc1cccc(-n2ncc3c(NCCC4=CCCCC4)ncnc32)c1,.,.,-12.5%[46 µM],.,.
Nc1nc2c(C(=O)NCc3cccs3)nnn2c2cccc(Cl)c12,-15.7%[13.5 µM],-7.0%,.,.,-2.8%[7.66 µM]
COc1cc(NC(=O)CN2CCCN(Cc3cccc(F)c3)S2(=O)=O)cc(OC)c1,.,.,-5.1%[46 µM],.,.
N#Cc1cccc(Cn2nnc(-c3ccccc3)n2)c1,?,-15.3%,7.3%,6.5,2.5%
CC(C)CN(C)C(=O)CCc1nnc(Cc2ccc(-c3ccccc3)cc2)o1,-1.9%,.,.,.,.
CO[C@]1(NC(=O)C(C(=O)O)c2ccc(O)cc2)C(=O)N2C(C(=O)O)=C(CSc3nnnn3C)COC21 (stereo not given in full),-2.9%,-2.0%,.,.,-6.4%
N#C/C(=N\Nc1ccc(S(=O)(=O)N2CCCCCC2)cc1)C(N)=S,8.91µM*,.,.,.,-2.3%
c1ccc(-c2nc(-c3ccccn3)no2)cc1,12.5%,-4.4%,-13.7%,25.7,3.16µM*
Cc1ccccc1OCC(=O)Nc1ccc(OCc2cc(=O)n3ccccc3n2)cc1,.,.,-6.8%[46 µM],.,.
O=C(O)c1ccc(NS(=O)(=O)c2cccc3ccccc23)cc1,-4.4%,2.5%,.,.,-0.5%
CNc1ccc(/C=C/C(=O)c2ccc(C)cc2)cc1[N+](=O)[O-],17.3%,-16.8%,?,?,1.7%
COC(=O)c1sc2nc(C)cc(C)c2c1N,?,.,-1.1%[46 µM],.,-2.9%
CN1CCN(c2nc3c(c(=O)[nH]c(=O)n3C)n2CCCSc2ncccn2)CC1,?,-6.6%,0.2%,?,10.6%
COC(=O)C1=C(C)N(CCc2ccccc2)C(=O)C1(NS(=O)(=O)c1ccc(NC(C)=O)cc1)C(F)(F)F (stereo not given),20µM*,-17.0%,-4.2%,29.0,0.1%
O=C1NN(c2ccccc2)C(=O)/C1=C/c1ccc(-c2ccc(Cl)c(C(=O)O)c2)o1,12.6µM*,.,?,.,-3.1%
CCCSc1nnc(-c2cnn(-c3ccccc3)c2-n2cccc2)n1C,?,17.8µM*,20.2%,23.8,0.1%
CCOC(=O)C1CCN(CC(O)COc2ccc(C(C)(C)CC)cc2)CC1 (stereo not given),-4.5%,-6.0%,3.5%,-80.6*,-0.8%
CC(C)Cc1nn2c(=O)cc(COC(=O)c3ccccc3NC(=O)c3cccs3)nc2s1,.,.,-4.3%[46 µM],.,.
CCOC(=O)c1ccc(Nc2cc(C)nc(C)c2C(=O)OCC)cc1,2.5%,-4.9%,6.0%,?,-2.9%
CCN(c1ccccc1)S(=O)(=O)c1ccc(OC)c(OC)c1,-1.7%,-1.5%,-0.4%,22.8,0.7%
N#Cc1cc2c(nc1SCc1cccnc1)CCC2,?,-19.9%,1.4%,-8.1,1.9%
Cc1ccccc1-n1c(=O)c2ccccc2n2cnnc12,4.7%,2.4%,-11.4%,?,-5.5%
CS(=O)(=O)N1CCC2(CC1)CN(c1ccc(-c3ccccc3)cc1)C2,12.0%,-3.7%,.,.,-1.8%
Cc1ccccc1-c1ccc2ncnc(NCCN3CCOCC3)c2c1,?,.,-9.6%,.,.
SMILES,ALDH1A1 inh,HPGD block,Lamin A splicing,PNC assembly inh,KinaseGlo FLuc
Cc1nc(-c2ccccc2)cc(N2CCCC2)n1,5.7%,-7.1%,-4.0%,-7.7,1.1%
O=C(NCCC1=CCCCC1)c1ccc2c(c1)N(Cc1cccc(Cl)c1)C(=O)c1ccccc1S2=O (stereo not given),.,.,-7.7%[46 µM],.,.
O=C(c1ccccc1)N1CCc2ccccc21,?,28.2µM*,-3.5%,-0.4,-5.9%
O=C(O)Cn1ccnc1[N+](=O)[O-],2.0%[13.5 µM],-3.0%,.,.,-2.2%[7.66 µM]
COc1ccc(C(=O)N2CCCC2)cc1,-14.2%,6.31µM*,6.9%,-28.7,-10.3%
CC(CNC(=O)c1nnc(Cc2ccc(F)cc2)o1)c1ccccc1 (stereo not given),.,.,6.7%[46 µM],.,.
c1ccc(-c2nc3c([nH]2)CCc2nonc2-3)cc1,4.47µM*,.,.,.,-6.1%
C[C@@H](C(=O)Nc1cccc(S(=O)(=O)N2CCOCC2)c1)N1C(=O)C2CC=CCC2C1=O (stereo not given in full),-3.1%,.,.,.,1.5%
O=C(c1ccc(C(F)(F)F)cc1)N1CCCCC1,-2.8%,2.82µM*,-6.7%,43.4,4.9%
O=C(/C=C\c1ccco1)Nc1cc([N+](=O)[O-])ccc1F,?,0.9%,?,-134.0*,-0.3%
COc1ccccc1NC(=O)CSC1=Nc2ccccc2C2=NC(Cc3ccccc3)C(=O)N12 (stereo not given),.,.,-3.7%[46 µM],.,.
O=S1(=O)CCN(Cc2ccc(Cl)c(Cl)c2)CC1,1.6%,-4.0%,-5.3%,9.8,-6.5%
CNC/C(Cl)=N/S(=O)(=O)c1ccc(C)cc1,?,-0.2%,.,.,-0.2%[7.66 µM]
Cc1cc(C)c(S(C)(=O)=O)c(Oc2ccccc2C)n1,10.0%,28.2µM*,5.3%,59.4,1.8%
N#Cc1cn(-c2ccccc2)nc1C(=O)c1ccccc1,-9.1%,-9.8%,-5.1%,41.2,-2.5%
CC1=NN(c2ccc(S(=O)(=O)O)cc2)C(=O)/C1=C\c1ccc(Cl)cc1,?,?,.,.,-2.8%[7.66 µM]
O=C(CSc1ccsc1[N+](=O)[O-])N1CCN(c2ccccc2)CC1,?,-3.0%,?,3.8,-1.2%
Cc1cc2c(cc(C(=O)NCCCN3CCOCC3)n2Cc2ccc(Cl)cc2)o1,?,12.6µM*,-16.9%,?,-1.9%
O=C(NC(Cc1c[nH]c2ccccc12)C(=O)Nc1ccc(F)c([N+](=O)[O-])c1)c1cccs1 (stereo not given),-5.8%,-2.7%,?,-119.3*,0.0%
N#Cc1nc(-c2ccco2)oc1NCc1ccc(F)cc1,?,?,-6.6%,-82.4*,-3.6%
COc1cc2oc(=O)c3c4c(cc5ccc(c1CCN(C)C)c2c53)OCO4,?,-12.1%,.,.,-0.2%
CC1(C)CC(=O)c2sc(NC(=O)CN3CCCCC3)nc2C1,20µM*,-19.5%,23.0%,-7.4,1.6%
OC(c1ccc(OCc2ccccc2)cc1)c1nnc(-c2ccccc2)o1 (stereo not given),-1.9%,20µM*,?,-23.4,20.1%
CCCn1c(-c2ccc(F)cc2)nc2c(N3CCN(CCn4ccnc4)CC3)nc(C)nc21,-2.4%,-8.4%,.,.,2.4%
COc1ccc(-c2ccc(C(c3c(C)[nH][nH]c3=O)c3c(C)[nH][nH]c3=O)o2)c([N+](=O)[O-])c1,10µM*,.,?,.,-1.8%
O=C(CSc1nnc(SCc2ccccc2)s1)N/N=C/C=C/c1ccco1,14.1µM*,28.2µM*,-9.9%,10.7,-3.9%
Cc1cc(C2C(C#N)=C(N)Oc3n[nH]c(C)c32)c(C)s1 (stereo not given),-7.5%,-21.9%,-6.1%,?,-0.4%
O=S(=O)(c1ccccc1)N1CCC2(CCCN(Cc3ccncc3)C2)CC1,?,-7.4%,.,.,-1.1%
O=C(c1csc2c1CCCC2)N1CCCCC1,0.2%,1.58µM*,2.4%,11.9,-3.1%
CCOC(=O)c1cc(-c2ccco2)nn1-c1ccc(C)cc1,14.1µM*,.,-22.1%[46 µM],.,0.7%
